High-throughput results (PubChem BioAssay)
HEK293 tox: Cytotoxic Profiling in HEK 293 Cell Line of Diverse Libraries Using Quantitative High-Throughput Screening; 94,000 tested, 6.6% active; HEK 293 viability, ATP luminescence (CellTiter-Glo), 48-72 h; Potency, µM (top dose mostly 115 µM), without a hit: at the top dose activity change, negative = cytotoxicity, usual class: inhibitors; further: nearly all actives have a fitted effect of over 60% in size
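250 HEK 293 cells/well; compound by pintool; incubated 48 or 72 hr at 37 degree Celsius; CellTiter-Glo added, 10 min RT, luminescence imaged.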
NIH3T3 tox: Cytotoxic Profiling in NIH 3T3 Cell Line of Diverse Libraries Using Quantitative High-Throughput Screening | 94,000 tested, 4.3% active | Potency, µM (titrated, usually from 96.7 µM), without a hit: at the top dose activity change, negative = cytotoxicity, hits mostly inhibitors | AID 1345082, 2018 | NIH 3T3 viability, CellTiter-Glo ATP luminescence, 48-72 h; further: nearly all actives have a fitted effect of over 55% in size
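ATP-dependent luminescence (CellTiter-Glo) served as the viability signal for NIH 3T3 cells treated with compound for 48 or 72 hr at 37 °C.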
NPR1 antag: Natriuretic polypeptide receptor (hNpr1) antagonism - Primary qHTS. Potency, µM (top dose mostly 46.3 µM), for the others: top-dose activity change, negative = inhibition, most hits filed as inhibitors. HEK293 hNpr1 GloSensor cGMP, ANP-stimulated luminescence. Atrial natriuretic peptide receptor 1 (Homo sapiens), P16066. 76,000 tested, 1.6% active; calls by dose curve; further: nearly all actives have a fitted effect of over 60% in size
Target sequence (P16066 whole entry, looked up): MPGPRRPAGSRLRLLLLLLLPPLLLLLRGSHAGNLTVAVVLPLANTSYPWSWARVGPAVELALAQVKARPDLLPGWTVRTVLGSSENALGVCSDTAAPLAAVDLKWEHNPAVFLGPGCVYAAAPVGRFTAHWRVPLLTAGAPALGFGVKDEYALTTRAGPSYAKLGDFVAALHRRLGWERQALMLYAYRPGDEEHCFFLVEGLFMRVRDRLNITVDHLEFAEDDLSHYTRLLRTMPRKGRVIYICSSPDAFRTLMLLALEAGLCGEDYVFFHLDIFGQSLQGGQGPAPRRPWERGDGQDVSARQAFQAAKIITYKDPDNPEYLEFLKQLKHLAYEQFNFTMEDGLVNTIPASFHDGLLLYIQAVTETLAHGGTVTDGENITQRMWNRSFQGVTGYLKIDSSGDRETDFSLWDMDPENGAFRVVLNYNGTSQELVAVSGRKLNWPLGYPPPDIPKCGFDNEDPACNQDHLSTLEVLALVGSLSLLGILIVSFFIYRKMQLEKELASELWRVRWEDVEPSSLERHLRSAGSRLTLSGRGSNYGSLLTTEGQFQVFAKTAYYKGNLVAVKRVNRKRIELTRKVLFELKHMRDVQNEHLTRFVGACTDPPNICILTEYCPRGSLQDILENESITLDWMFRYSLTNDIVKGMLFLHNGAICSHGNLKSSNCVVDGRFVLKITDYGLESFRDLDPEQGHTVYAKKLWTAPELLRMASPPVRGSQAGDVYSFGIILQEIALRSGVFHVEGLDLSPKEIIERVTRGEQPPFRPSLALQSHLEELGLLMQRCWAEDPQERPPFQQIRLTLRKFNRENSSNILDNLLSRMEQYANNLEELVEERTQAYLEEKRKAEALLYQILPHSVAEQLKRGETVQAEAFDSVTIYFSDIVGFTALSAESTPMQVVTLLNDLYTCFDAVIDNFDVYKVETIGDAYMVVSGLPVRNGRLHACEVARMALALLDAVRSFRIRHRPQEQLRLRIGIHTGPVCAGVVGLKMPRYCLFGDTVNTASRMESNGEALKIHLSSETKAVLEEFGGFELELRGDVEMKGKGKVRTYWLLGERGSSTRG
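Compound pre-incubated 30 min at room temperature on GloSensor-loaded HEK293 cells stably carrying hNpr1 and the pGS-40F cGMP biosensor. Stimulation uses hNppA at 0.1 nM final; luminescence is taken at baseline and 20 min post-agonist.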
FLuc inh: Firefly luciferase inhibition profiling of diverse chemical library using quantitative high-throughput screening; 76,000 tested, 2.5% active; purified P. pyralis luciferase, luminescence, biochemical; Potency, µM (titrated, usually from 115 µM), most hits filed as inhibitors; Luciferin 4-monooxygenase (Photinus pyralis), P08659; further: nearly all actives have a fitted effect of over 65% in size
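Purified P. pyralis luciferase (10nM final) in 50mM Tris acetate pH 7.5, 10mM Mg acetate, 0.01% Tween-20, 0.05% BSA with 10uM D-luciferin and 10uM ATP. Compounds titrated qHTS. Luminescence imaged on CCD.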
Active calls of the source: *; i = inactive; ? = inconclusive; nt = not tested or not shown; ! = a repeat was not active; [ ] = another dose, or the depositor's remark. This is a sample that favours compounds with a hit; in the whole collection about 11% have one here. Unless noted, the call rests on the fitted dose curve; in most records, active means well fitted curve in the direction sought with a large enough effect; inconclusive means small, poorly fitted or top-dose-only effect, or another doubt; inactive means no such curve, though single readings can be large; an effect the other way counts as inactive or inconclusive. On the % scale 0 is the no-effect control and ±100 the full control effect; potency means the concentration at half of the fitted maximal effect.

SMILES | HEK293 tox | NIH3T3 tox | NPR1 antag | FLuc inh
COc1cccc(-c2cc(C(=O)NCC(=O)c3ccccc3)c3cnn(C)c3n2)c1 | -19.0% | -29.4% | nt | nt
COc1ccc(-c2ccnc(N[C@H]3CO[C@H]4[C@@H]3OC[C@@H]4NS(=O)(=O)c3ccc(NC(C)=O)cc3)n2)cc1 | 39.8µM* | ? | ? | i
Cc1nn2c(c1-c1ccccc1OCc1ccccc1)N(Cc1cccc(O)c1)CCC2 | 28.2µM* | 25.1µM* | ? | i
COc1ccc2[nH]c3c(c2c1)CCNC31CCN(C(=O)c2cccnc2C)CC1 | ? | -21.1% | 3.8% | i
Cc1cc(C)c(CNC(=O)c2cc(-c3ccccc3C)cc3c2OCCN3C(C)C)c(=O)[nH]1 | ? | ? | -0.4% | i
Cc1ccccc1C(=O)N1CCC(C(=O)N2CCCC2c2nc3ccncc3[nH]2)CC1 (stereo unspecified) | -17.8% | -13.4% | nt | nt
Cc1noc(C)c1Cc1ccc(C(=O)N2CCC3(CC2)CC(Cc2ccc(F)cc2)CCO3)o1 (stereo unspecified) | 28.2µM* | ? | nt | nt
Cc1noc(-c2cn(C3CCN(C(=O)c4ccc(F)c(Cl)c4)CC3)nn2)n1 | -13.7% | ? | -1.3% | i
CC(Oc1ccccc1)C(=O)N1CCCN(c2cc(-c3ccc(Cl)cc3)[nH]n2)CC1 (stereo unspecified) | 39.8µM* | ? | ? | i
COC(=O)[C@@H]1Cc2c([nH]c3ccccc23)[C@H]2C[C@@H](NCCc3cnc[nH]3)C[C@@H](c3cccc(Cl)c3)N21 | 28.2µM* | ? | 0.0% | i
O=C(NCc1ccc(F)cc1)c1nc2sccn2c1-c1ccc(C(F)(F)F)cc1 | ? | 14.1µM* | nt | nt
CN1CC2(C1)C(=O)N(Cc1cccc(Cl)c1)C(=O)[C@@H]1C[C@@H](O)CN12 | -1.1%[172 µM] | -5.9%[174 µM] | 5.0%[70.6 µM] | i
CC1(CCCCc2ccccc2)COc2ccc(C(=O)NC3CCC(O)CC3)cc2N1 (stereo unspecified) | 70.8µM* | 79.4µM* | -5.1%[70.6 µM] | i
CCCNC(=O)c1coc(COc2ccc3c(c2)C(c2cccc(C)c2)N(C(=O)C2CC2)CC3)n1 (stereo unspecified) | 12.6µM* | ? | ? | i
Fc1ccc(-c2cnc([C@@H]3COCCN3Cc3cnc4ccccc4c3)[nH]2)c(F)c1 | 89.1µM* | ? | -13.7%[70.6 µM] | i
CCc1cc(=O)n(CC(=O)Nc2cc(C)cc(C)c2)c(N2CCOCC2)n1 | ? | -22.6% | -0.6% | i
COc1cccc(-c2cc(C(=O)NCC#N)c3cnn(C)c3n2)c1 | ? | 39.8µM* | nt | nt
O=C(c1ccc(-n2cnnn2)cc1O)N1CCCC(CCc2ccc(F)cc2)C1 (stereo unspecified) | 35.5µM* | ? | ? | i
Cc1nn(-c2ccccc2)c2c1C(C(C)C)N(C1CN([S+](C)(=O)[O-])C1)C2=O (stereo unspecified) | -10.6% | -18.2% | nt | nt
Cc1ccc(C(=O)Nc2cc(-c3cccnc3)nn2-c2ccccc2)cc1 | -28.1% | ? | nt | nt
CCCc1noc(-c2cn(C3CCN(C(=O)c4ccc(F)c(F)c4)CC3)nn2)n1 | ? | 12.6µM* | -23.7% | i
CN(c1ccccc1)c1ccc2nnc(-c3cc(C(=O)NCC4CCCO4)ccn3)n2n1 (stereo unspecified) | -23.8%[172 µM] | ? | -4.5%[70.6 µM] | i
FC(F)(F)c1cc(Nc2cnc3ccc(N4CCOCC4)nn23)ccc1Cl | 79.4µM* | ? | ? | i
COc1ccc(CNC(=O)C2CCN(C(=O)c3ncn4c3COC(c3ccccc3)C4)CC2)cc1 (stereo unspecified) | -2.4% | -1.1% | -15.1% | 15.8µM*
O=C(c1ccc(F)cc1)N1CCCC(c2nn(-c3ccccn3)c(=O)[nH]2)C1 (stereo unspecified) | 2.7% | -11.8% | nt | nt
SMILES | HEK293 tox | NIH3T3 tox | NPR1 antag | FLuc inh
CN(C)c1ccc(CN2CCC3(C2)C(=O)N(c2ccccc2)c2ccccc23)cc1 (stereo unspecified) | ? | 44.7µM* | nt | nt
CCOC(=O)C1(Cc2cccc(C(F)(F)F)c2)CCN(Cc2cn(CC)nc2C)CC1 | 20µM* | ? | ? | i
COc1ccc(-c2noc(C(=O)O)c2[C@H](C)O)cc1 | 4.2%[230 µM] | i | 2.3%[70.6 µM] | i
CCOc1ccccc1NC(=O)N1CCC(N2CC(OCC3CC3)C23CCOCC3)CC1 (stereo unspecified) | -6.0% | -12.4% | nt | nt
CCOc1ccccc1NC(=O)CN1C(=O)NC(c2ccc(Cl)cc2)C2=C1COC2=O (stereo unspecified) | ? | ? | -2.3% | i
COCCNC(=O)c1ccc(CC2CCN(C(=O)c3n[nH]c(=O)c4ccccc34)CC2)cc1 | ? | -17.1% | nt | nt
CNC(=O)c1cc(C)nc2onc(C3CCCN(C(=O)c4ccccc4F)C3)c12 (stereo unspecified) | -10.3% | -25.7% | nt | nt
C=CCNC(=O)c1coc(COc2ccc3c(c2)C(c2cccc(C)c2)N(C(=O)C2CC2)CC3)n1 (stereo unspecified) | 35.5µM* | ? | -15.2% | i
Cn1cnc(CN2CCNc3cc(Nc4ccccc4)ncc3C2)c1 | ? | ? | 10.4%[70.6 µM] | i
COc1ccc(OC)c(CN2CC(Oc3ccccc3C(=O)NCc3ccccc3)C2)c1 | 31.6µM* | ? | -24.8% | i
Cc1sc2cc(C(=O)N3CCCC3)[nH]c2c1CN1CCCCC1 | -4.1% | 4.4% | -0.4% | i
Cc1ccc(-c2cccc(CN3CCCC3C(=O)NCc3ccc(F)cc3F)c2)cc1Cl (stereo unspecified) | 44.7µM* | ? | nt | nt
O=c1cc(N2CCOCC2)oc2c(-c3ccc(F)cc3)nccc12 | ? | 31.6µM* | 1.7%[70.6 µM] | i
COc1cccc(NC(=O)Nc2cccc(-c3ccc(N4CCOCC4)nn3)c2)c1 | ? | ? | ? | 1µM*
CN(Cc1ccccc1)Cc1nc2c(n1Cc1ccccc1)C(=O)N(Cc1ccccc1F)CCN2 | 39.8µM* | ? | -0.1% | i
O=C1c2cc(N3CCOCC3)nc(-c3ccc(F)cc3)c2CN1CC1CC1 | 100µM* | ? | -20.5%[70.6 µM] | i
COCCC(=O)N1CCc2c(n(Cc3ccc(OC)cc3)n(Cc3ccccc3)c2=O)C1 | i | ? | 4.3%[70.6 µM] | i
N#Cc1cccc(-c2c(C(=O)N3CCOCC3)nc3sccn23)c1 | i | -7.0% | nt | nt
CN1CCCC2(C1)CN(C)c1ccc(C(=O)Nc3ccccc3)cc12 (stereo unspecified) | ? | ? | -0.1%[70.6 µM] | i
O=C1COCC2(CN(Cc3cc(F)ccc3F)C2)CN1Cc1ccccc1 | 100µM* | -26.9%[138 µM] | 1.3%[70.6 µM] | i
COc1cccc(CN2CC(Oc3ccccc3C(=O)NC3CC3)C2)c1 | ? | -24.7% | 1.1% | i
